Molecules are shown by their SMILES. Records with an inconclusive call do not appear. Activity calls are given as the source filed them. Calls come from the whole dose curve.
Potency is the fitted concentration of half-maximal effect.

The assay can be described thus: qHTS for Inhibitors of Cell Surface uPA Generation: Wild-type Protective Antigen (WT-PrAg) Counterscreen for Cherry-picked Compounds. For activity (protection): 0% is about no effect. To be noted: cells, WT protective antigen toxicity counterscreen; series mostly up to 115 µM; activity (protection): at the top concentration.
`Cc1ccc(-c2nc(CS(=O)(=O)CC(=O)NCc3cccc(F)c3)c(C)o2)cc1`: the “activity (protection)” value is 0.115% (inactive).

Take `Cc1ccc2cccc(OCCCOc3ccccc3CO)c2n1`: the “activity (protection)” value is 1.21% (inactive).

As to `O=C(c1ccco1)N1CCN(c2ncccn2)CC1`, the “activity (protection)” value was -0.994% (inactive).

Take `CCN(CC)S(=O)(=O)c1cc(NC(=O)COC(=O)C2CCC2)ccc1C`: the “activity (protection)” value is 0.3% (inactive).

Regarding `Oc1ccc(/C=N/Nc2cccc(Cl)n2)c(O)c1`, the “activity (protection)” value is -2.29% (inactive).

As to `Cc1ccc(/C=N/NC(=O)c2ccc3nc[nH]c3c2)s1`, the “activity (protection)” value was -2% (inactive).

For the compound `CC(=O)NC(=S)Nc1ccc([N+](=O)[O-])cc1C`, the “activity (protection)” value was 4.08% (inactive).

As to `c1ccc(C2[C@H]3CN(Cc4cccnc4)[C@H](c4ccccc4)C34CC2(c2ccccc2)C4)cc1` (stereo not given in full), the “activity (protection)” value is 2.02% (inactive).

For `C=CS(=O)(=O)c1ccc(Oc2ccc(S(=O)(=O)C=C)cc2)cc1`, the Potency is 65.6 µM (active).

For `O=C(CCCC(=O)N(c1cccc(F)c1)C(C(=O)NC1CCCC1)c1ccc(O)cc1)Nc1ccccn1` (stereo not given), the “activity (protection)” value was -1.3% (inactive).

Take `Cc1ccc(NC(=O)CC2OC(=O)c3ccccc32)cc1S(=O)(=O)N1CCOCC1` (stereo not given): the “activity (protection)” value was -0.507% (inactive).

Take `CC(=O)c1ccc(OCCCCOc2ccc(C(C)=O)cc2)cc1`: the “activity (protection)” value was -0.376% (inactive).

Consider `CC(C)CNC(=O)COC(=O)CCC(=O)c1cccs1`, for which the “activity (protection)” value was -0.0024% (inactive).

On to `CC(C)(O)C#Cc1ccc(C(=O)N2CCCC(CCC(=O)NCc3ccccc3F)C2)cc1` (stereo not given), for which the “activity (protection)” value is -1.52% (inactive).

With `CCOC(=O)C1CCN(S(=O)(=O)c2c[nH]c(=O)[nH]c2=O)CC1`, the “activity (protection)” value was -0.301% (inactive).

For `O=C(Nc1cccc(-c2nn[nH]n2)c1)c1ccc(Cl)s1`, the “activity (protection)” value was -1.91% (inactive).

Consider `Cc1ccc(C)c(-c2ccc(=O)n(Cc3c(F)cccc3Cl)n2)c1`, for which the “activity (protection)” value was -1.81% (inactive).

Take `CCOC(=O)c1ccccc1N=Cc1c(O)c2ccccc2oc1=O`: the “activity (protection)” value was -1.45% (inactive).

For the compound `CC(=O)N1CCN(C(=O)CSc2cc(C)c(Br)cc2C)CC1`, the “activity (protection)” value was -0.948% (inactive).

Regarding `CCc1ccc(OCC(=O)N(Cc2cccs2)C2CCS(=O)(=O)C2)cc1` (stereo not given), the “activity (protection)” value is 1.58% (inactive).

`COc1ccc(C)cc1NC(=O)CSCc1cc(=O)n2c(C)csc2n1`: the “activity (protection)” value was 0.0603% (inactive).

On to `CCOC(=O)C1CCN(CC(=O)Nc2cc(C)nn2-c2nc3ccccc3s2)CC1`, for which the “activity (protection)” value is 12.1% (inactive).

With `COc1ccc(OC)c(NC(=O)C2CCCN2C(=O)C2CCC(C)CC2)c1` (stereo not given), the “activity (protection)” value was 0.0243% (inactive).

For the compound `COc1ccccc1C(=O)NCCC(=O)NCC(c1ccc(F)cc1)N1CCOCC1` (stereo not given), the “activity (protection)” value is -1.45% (inactive).

On to `CC1(C)CC2(CC(c3ccccc3)Oc3cc(O)ccc32)NC(=S)N1` (stereo not given), for which the “activity (protection)” value is -0.912% (inactive).

`Cc1cc(-c2ccccc2)nc(N/N=C/c2ccc(N(C)C)cc2)n1`: the “activity (protection)” value was -1.61% (inactive).

Regarding `CCOC(=O)C1=C(C)N(Cc2ccccc2)C(=O)NC1c1ccc(OC)cc1` (stereo not given), the “activity (protection)” value is -0.684% (inactive).

As for `CC(=O)c1cccc(NC(=O)N2C3CCC2CC(O)(c2cccnc2)C3)c1` (stereo not given), the “activity (protection)” value is 2.27% (inactive).

In the case of `CCCCCn1c(=O)c(C(=O)Nc2ccccn2)c(O)c2ccccc21`, the “activity (protection)” value was -2.18% (inactive).

As to `Cc1ccc(C(O)(COC(=O)C(C)C)COC(=O)C(C)C)c(O)c1`, the “activity (protection)” value is -1.61% (inactive).

Turning to `O=C(NCCCN1CCCC1=O)c1cccc(Oc2ccccc2)c1`, the “activity (protection)” value was 0.0118% (inactive).

Regarding `COc1ccc(Nc2nc(-c3ccccc3)c(C(=O)Nc3cccnc3)s2)cc1`, the “activity (protection)” value was 6.98% (inactive).

Turning to `Cc1ccccc1S(=O)Cc1ccc(C(=O)N2CCN(C(=O)c3ccco3)CC2)o1` (stereo not given), the “activity (protection)” value was -0.657% (inactive).

In the case of `COc1cc(NC(=O)CSc2nnc3ccc(-c4ccncc4)nn23)cc(OC)c1`, the “activity (protection)” value is 1.47% (inactive).

`C#CCN1C=C(C(=O)OCC)C(C)NS1(=O)=O` (stereo not given): the “activity (protection)” value was 1.5% (inactive).

With `COc1ccccc1C(=O)Nc1cccc(C(=O)c2ccccc2)c1`, the “activity (protection)” value is -1.53% (inactive).

Turning to `Cc1ccc(-n2ncc(C(=O)NC3CC3)c2C2CCN(C(=O)OC(C)(C)C)CC2)cc1`, the “activity (protection)” value is 1.41% (inactive).

Turning to `CCC(C)C1NC(=O)C2CCCN2C(=O)C(CC(C)C)OC(=O)CCNC(=O)C(C)N(C)C(=O)C(C(C)C)N(C)C1=O` (stereo not given), the Potency is 3.69 µM (active).

As for `Cc1ccc2nc(Nc3ccc(Cl)cc3)c3nncn3c2c1`, the “activity (protection)” value was 1.05% (inactive).

As to `O=C(NNC(=O)c1cccnc1)c1ccncc1`, the “activity (protection)” value is -0.865% (inactive).

The values above are taken from PubChem BioAssay AID720518 (National Center for Advancing Translational Sciences (NCATS), 2013).
